# Bioassay records as filed in PubChem.
# The list is not random: actives were taken first. Their share in the collection is about 7.4%.
# Rab9 promoter act: Rab9 promoter activation; AID 485297; Huh7 Rab9 promoter-luciferase reporter, luminescence, 24 h; hit rate 2.8% among 320,000; Potency, µM (top dose mostly 9.22 µM), hits mostly activators; further: nearly all actives have a fitted effect of over 60% in size
#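 Stable Rab9-luc Huh7, 1500 cells/well, 2 h settle; cmpd in DMSO, 24 h, 37 °C/5% CO2; luciferase reagent 10 min RT; luminescence.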
# Luc counter: blocks Kinase-Glo luciferase, a counter-screen artifact; Q27757; Kinase-Glo luciferase, ATP luminescence, 8 min; Potency, µM (titrated, usually from 38.3 µM), usual class: inhibitors; hit rate 0.28% among 200,000; further: nearly all actives have a fitted effect of over 60% in size
#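 Recombinant Kinase-Glo luciferase, 10 uM ATP (linear range), luciferin; imidazole pH 7.2 / KCl / MgCl2 / Tween / BSA buffer; 8 min RT; luminescence.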
# NPC1 promoter act: NPC1 promoter activation | hit rate 2.4% among 320,000 | AID 485313 | Potency, µM (series often up to 9.22 µM), usual class: activators | Huh7 NPC1 promoter luciferase reporter, 24 h; further: nearly all actives have a fitted effect of over 60% in size
#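 In 1536-well qHTS, Huh7 cells harboring an NPC1 promoter–luciferase construct received compound for 24 h; activation was quantified by luminescence following luciferase reagent addition.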
# FLuc modulator: counter-screen for miR-21 project: firefly luciferase inhibitors or activators; purified FLuc, Km substrates, luminescence inhibition; Potency, µM (titrated, usually from 57.5 µM), actives largely listed as inhibitors; hit rate 6.9% among 360,000; AID 588342; further: nearly all actives have a fitted effect of over 55% in size
# Target sequence (P08659 whole entry, looked up): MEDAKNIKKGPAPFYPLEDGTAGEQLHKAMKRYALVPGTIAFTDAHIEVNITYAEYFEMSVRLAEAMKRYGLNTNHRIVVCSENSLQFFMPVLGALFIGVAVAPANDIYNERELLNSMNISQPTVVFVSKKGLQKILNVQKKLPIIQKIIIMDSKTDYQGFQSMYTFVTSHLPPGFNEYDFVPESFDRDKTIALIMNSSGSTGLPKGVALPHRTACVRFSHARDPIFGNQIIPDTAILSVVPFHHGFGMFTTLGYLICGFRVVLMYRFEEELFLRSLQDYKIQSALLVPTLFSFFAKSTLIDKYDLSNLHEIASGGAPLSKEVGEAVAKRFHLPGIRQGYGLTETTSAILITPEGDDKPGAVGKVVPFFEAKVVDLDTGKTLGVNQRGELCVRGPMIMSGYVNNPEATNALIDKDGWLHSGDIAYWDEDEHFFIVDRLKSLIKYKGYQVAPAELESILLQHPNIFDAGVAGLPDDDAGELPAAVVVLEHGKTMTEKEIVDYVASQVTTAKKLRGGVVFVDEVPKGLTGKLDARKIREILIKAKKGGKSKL
#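 Purified P. pyralis luciferase, 10 nM final, with Km-level 10 uM D-luciferin and 10 uM ATP in 50 mM Tris acetate pH 7.5, 10 mM Mg acetate, 0.01% Tween-20, 0.05% BSA; 6-point qHTS titration about 60 µM downward; luminescence read.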
# SMN2 splice enh: increases expression of the SMN2 splice variant | HEK293 SMN2-luciferase splicing reporter, luminescence, 30-36 h | Potency, µM (top dose mostly 46.1 µM), actives largely listed as activators | hit rate 2.8% among 210,000 | AID 1458; further: nearly all actives have a fitted effect of over 55% in size
#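 qHTS luciferase splicing reporter: luminescence rises when SMN2 exon 7 is included in transfected HEK293 cells. Compound exposure lasted 30-36 h at 37C, with 4.5 mM final sodium butyrate as control, followed by a ONE-Glo read.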
# ELG1 genotoxic: genotoxicity induction in ELG1-luciferase HEK293T cells | HEK293T ELG1-luciferase reporter, luminescence, 16 h | Potency, µM (titrated, usually from 46 µM), actives largely listed as activators | hit rate 1.3% among 330,000 | AID 504466; further: nearly all actives have a fitted effect of over 60% in size
#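 ELG1-luciferase HEK293T cells, 2,000/well; compound pinned in; 16 hr, 37 °C, 5% CO2; ONE-Glo, 30 min RT; luminescence on CCD imager.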
# A number is an active result; - = inactive; ? = inconclusive; . = no result shown; [ ] = dose if it differs, or a comment. The call rests on the fitted dose curve; in most records, active means well fitted curve in the direction sought with a large enough effect; inconclusive means small, poorly fitted or top-dose-only effect, or another doubt; inactive means no such curve, though single readings can be large; an effect the other way counts as inactive or inconclusive.
SMILES,Rab9 promoter act,Luc counter,NPC1 promoter act,FLuc modulator,SMN2 splice enh,ELG1 genotoxic
CCOC(=O)c1c(-c2ccccc2)oc2ccc(N(C(C)=O)S(=O)(=O)c3ccc(CC)cc3)cc12,.,.,.,-,-,.
COC(=O)c1ccc(C(NC(=O)OCc2ccccc2)/C(I)=C/[C@@H](C)C(=O)NCc2ccc(C)o2)cc1 (some centres not stated),.,-,.,.,-,.
CCCCNC(=O)CSc1nc2cc3c(cc2c(=O)n1CCCC(=O)NCc1ccc2c(c1)OCO2)OCO3,.,.,.,-,.,.
Cc1nc(NC(=O)/C=C/c2ccccc2)sc1C(=O)Nc1ccccc1Cl,-,-,-,12µM,-,-
C=CCNC(=S)NC(=O)c1oc2ccccc2c1C,4µM,-,?,9.5µM,?,?
Cc1noc(C)c1-c1cc(NC2CC2)ncn1,.,-,.,.,-,.
Nc1cc(C(=O)O)c(N)c2c1C(=O)c1ccccc1C2=O,-,.,-,19µM,.,-
Cc1ccc(C(=O)Nc2ccc3c(c2)nc2n3CCSC2)cc1,0.562µM,-,0.708µM,2.69µM,.,?
COc1ccc(/C=C/C(=O)Nc2ccc3c(c2)CCC3)cc1OC,-,-,-,19µM,-,-
Cc1nnc(NC(=O)C2COc3ccccc3O2)s1 (configuration not stated),?,-,?,24µM,-,?
COc1cccc(/C=N/NC(=O)c2cc(-c3ccc(C)cc3)n[nH]2)c1O,.,-,.,.,.,.
O=C(NCCOc1ccccc1)c1ccc2c(c1)OCO2,0.28µM,-,0.28µM,0.76µM,2.5µM,?
COc1ccc(OC)c(NC(=O)/C=C/c2ccccc2[N+](=O)[O-])c1,-,-,-,?,-,-
N/C(=N\O)C1COc2ccccc2O1 (configuration not stated),-,-,-,-,-,-
COc1ccc(CNC(=O)C(=O)NCC(c2cccnc2)N2CCN(c3ccccc3)CC2)cc1 (configuration not stated),.,.,.,-,.,.
Cc1ccc(C)c(CN2C(=O)c3ccccc3S(=O)c3ccc(C(=O)N4CCN(c5cccc(Cl)c5)CC4)cc32)c1 (configuration not stated),.,.,.,-,?,.
Cc1cc(NC(=O)c2noc3c2CCCCC3)nn1Cc1ccc(Cl)cc1,-,-,-,13µM,-,-
Cc1cc(=O)oc2cc(O)c(CN(C)CC(=O)O)cc12,.,-[7.66 µM],.,.,-[9.22 µM],.
CCn1c(/C=N/n2cnnc2)nc2ccccc21,-,-,-,-,-,-
O=C(OCc1ccccc1)N1CCc2ccccc21,1.6µM,.,0.63µM,2.7µM,.,16µM
Fc1ccc(COc2ccc(C(=S)N3CCCC3)cc2)cc1,1.26µM,.,2.24µM,21.3µM,.,?
COc1ccc2c(c1)O/C(=C\c1ccccc1C)C2=O,?,.,-,13µM,.,-
O=C(COC(=O)c1ccco1)Nc1ccc2c(c1)OCCO2,-,-,-,2.39µM,-,-
COc1cc2c(C(=O)N3CCN(c4ccc(C)cc4)C(C)C3)cn(CC(C)C)c(=O)c2cc1OC (configuration not stated),.,.,.,-,-,.
O=C(OC1CCCCC1)c1cc2ccccc2oc1=O,?,.,?,7.6µM,.,?
SMILES,Rab9 promoter act,Luc counter,NPC1 promoter act,FLuc modulator,SMN2 splice enh,ELG1 genotoxic
O=C(CSc1nnc(NC(=O)C2CC2)s1)NCc1ccco1,-,-,-,-,-,-
O=S(=O)(CCc1nc2ccccc2s1)c1ccc(Cl)cc1,-,-,-,-,-,-
O=C(O)c1ccc(Cl)cc1NC(=O)C1CCCO1 (configuration not stated),.,-,.,-,-,.
CCOC(=O)Cc1csc(NC(=O)c2sc3nc4ccc(C)cc4cc3c2N)n1,-,-,-,?,-,?
CC(C)=CC(=O)OCc1cc([N+](=O)[O-])cc2c1OCOC2,?,-,-,24µM,?,?
CC(C)n1c(CN(C)c2ccccc2)nc2ccccc21,-,.,-,-,.,-
Cc1ccc(C)c(OCc2nc3ccccc3n2C)c1,.,.,.,?,-,.
